The text below walks through data of PubChem BioAssay (Tox21).

Structures are written as SMILES. “And” between values parts separate entries of the source, which are not always exact repeats. Equal entries are not always repeated. Inconclusive results are not listed. The source made the active and inactive calls. Calls follow the shape of the dose curve; as a rule, active = well fitted inhibition curve with a large enough effect in the repeat runs; inconclusive = weak or mixed curves; inactive = no such curve, though single readings can be large or run the other way.
% is scaled to controls: 0 for no effect and ±100 for the full control effect; potency is read from the fitted curve at half-maximal effect.

Cytochrome P450 1A2 (Homo sapiens), sequence (P05177 whole entry, looked up): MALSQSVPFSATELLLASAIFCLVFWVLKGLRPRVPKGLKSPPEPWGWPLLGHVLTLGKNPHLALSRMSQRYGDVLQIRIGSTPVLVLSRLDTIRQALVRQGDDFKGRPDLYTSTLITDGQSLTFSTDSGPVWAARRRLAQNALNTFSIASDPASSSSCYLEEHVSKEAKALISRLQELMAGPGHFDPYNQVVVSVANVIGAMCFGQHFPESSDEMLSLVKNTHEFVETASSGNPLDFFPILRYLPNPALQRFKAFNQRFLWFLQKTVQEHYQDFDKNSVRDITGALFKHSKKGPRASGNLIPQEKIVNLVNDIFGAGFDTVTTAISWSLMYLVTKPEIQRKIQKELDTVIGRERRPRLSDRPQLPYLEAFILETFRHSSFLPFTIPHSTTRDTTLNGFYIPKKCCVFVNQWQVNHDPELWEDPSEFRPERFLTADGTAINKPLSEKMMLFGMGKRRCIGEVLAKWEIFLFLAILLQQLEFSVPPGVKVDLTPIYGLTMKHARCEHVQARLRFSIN

For the experiment, the target named is Cytochrome P450 1A2 (Homo sapiens) (UniProt P05177). The experiment is described as follows: Cytochrome P450 Family 1 Subfamily A Member 2 (CYP1A2) small molecule antagonists: luciferase reporter qHTS assay (AID 1671199). Also: nearly all actives have a fitted effect of over 50% in size. To be noted: P450-Glo CYP1A2 enzyme, luciferin luminescence, 1 h; series mostly up to 115 µM; activity change, negative = inhibition: at the top concentration. The source says:
National Center for Advancing Translational Sciences [NCATS]
U.S. Environmental Protection Agency [EPA]
National Institutes of Environmental Health Sciences [NIEHS]
National Toxicology Program [NTP]
U.S. Food and Drug Administration [FDA]
Cytochrome P450 (CYP) enzymes are membrane-bound hemeproteins that play a key role in metabolism of drugs and xenobiotics. Evaluation of the effect of chemicals on CYP isozymes is useful to minimize the adverse drug reactions and toxicities in drug development process. Tox21 chemicals were tested for their effect on CYP enzyme activities by using P450-Glo (TM) screening systems (Promega Corporation, Madison, WI). These systems provide a luminescent method containing proluciferin substrates and are converted to luciferin products by CYP isozymes. The luciferin products formed are detected with a luciferin detection reagent, and the amount of light produced is proportional to CYP activity. P450-Glo (TM) CYP1A2 screening system (Catalog. No. V9770) was used to detect the compounds that interfere in CYP1A2 activity. The positive control compound used for CYP1A2 assay is furafylline (Sigma-Aldrich, St. Louis, MO).
Tox21 Assay Protocol Summary:
Two ul of enzyme-substrate mix was dispensed into medium binding white/solid 1536-well plates (Greiner Bio-One North America Inc., Monroe, NC) using a BioRaptr Flying Reagent Dispenser (FRD, Beckman Coulter, Brea, CA). Compounds dissolved in DMSO and positive control (furafyllline) were transferred to the assay plates at 23 nl using a Pintool station (Wako, San Diego, CA). The assay plates were incubated at room temperature for 10 min. Then 2 ul of NADPH regeneration solution was added to each well of the assay plates using an FRD and incubated at room temperature for 1 h. The reaction was stopped by adding 4 ul of detection reagent using an FRD and after 20 min incubation at room temperature the luminescence signal was measured using a ViewLux plate reader (Perkin Elmer, Shelton, CT). Data were expressed as relative luminescence units.
A general note: Reporter assays use an easily measured gene product as a stand-in for the process of interest.
As for `Clc1ccc(C(c2ccc(Cl)cc2)C(Cl)(Cl)Cl)cc1`, the Potency is 12.6 µM (active) and 13.8 µM (active). With `C[C@]12CC[C@@H]3c4ccc(OC(=O)N(CCCl)CCCl)cc4CC[C@H]3[C@@H]1CC[C@@H]2O`, the “activity change, negative = inhibition” value is -9.25% [at 53 µM] (inactive). On the same count and under the same terms, with `ClC1=C(Cl)[C@]2(Cl)[C@@H]3[C@@H](Cl)[C@H](Cl)C[C@@H]3[C@@]1(Cl)C2(Cl)Cl` the figure was 5.44% (inactive). Turning to `CN(C)c1ccc(N=Nc2ccccc2)cc1`, the Potency was 3.56 µM (active).

Consider `Nc1c(Oc2ccccc2)cc(O)c2c1C(=O)c1ccccc1C2=O`, for which the Potency is 1.23 µM (active). On the same count and under the same terms, as for `O=S(=O)(c1ccc(Cl)cc1)c1ccc(Cl)cc1`, the figure is 34 µM (active); as for `O=CC(Br)(Br)Br`, 28.2 µM (active).

In the case of `N#C/C=C/c1ccccc1`, the Potency was 35.6 µM (active).

On to `CC(C)CC(C)(c1ccc(O)cc1)c1ccc(O)cc1`, for which the Potency entry is “inactive”. With `ClC1=C(Cl)[C@]2(Cl)[C@@H]3[C@@H](Cl)[C@@H](Cl)C[C@@H]3[C@@]1(Cl)C2(Cl)Cl`, the “activity change, negative = inhibition” value is -21.9% (inactive). As for `CCC(C)c1cc([N+](=O)[O-])cc([N+](=O)[O-])c1OC(=O)C=C(C)C` (stereo not given), the Potency was 35.6 µM (active). `Nc1ccc(Cl)cc1C(=O)c1ccccc1`: the Potency was 15.9 µM (active). On to `CC(C)C(=O)Cl`, for which the “activity change, negative = inhibition” value was 0.305% (inactive). Consider `CC(=O)OC1(c2ccccc2)CCN(CCc2ccccc2)CC1`, for which the “activity change, negative = inhibition” value was -4.15% (inactive). In the case of `Cc1cccc(OP(=O)(Oc2cccc(C)c2)Oc2cccc(C)c2)c1`, the Potency is 28.3 µM (active). Still for that read-out and setting: as for `CCCOCC(=Nc1ccc(Cl)cc1C(F)(F)F)n1ccnc1`, the figure is 8.94 µM (active). In the case of `CN(C)S(=O)(=O)N(SC(F)(Cl)Cl)c1ccccc1`, the Potency is 22.4 µM (active).

On to `CC1CCC(C(C)C)C(OC(=O)c2ccccc2N)C1` (stereo not given), for which the Potency was 12.4 µM (active).

`CCOP(=S)(OCC)SCS(=O)(=O)C(C)(C)C`: the Potency was 44.8 µM (active).

Consider `Nc1ccc(Cc2ccc(N)c(Cl)c2)cc1Cl`, for which the Potency is 27.3 µM (active). Turning to `COS(=O)(=O)c1ccc(C)cc1`, the “activity change, negative = inhibition” value is -10.4% (inactive). Regarding `O=C1c2ccccc2C(=O)C1C(=O)C(c1ccccc1)c1ccc(Cl)cc1` (stereo not given), the Potency was 20 µM (active). For the molecule `COc1cc(N)c(Cl)cc1C(=O)NC1CN2CCC1CC2` (stereo not given), the “activity change, negative = inhibition” value was -8.78% [at 53 µM] (inactive).

On to `N#CCc1ccc(Cl)cc1`, for which the Potency was 31.7 µM (active).

Consider `Oc1ccc(I)cc1`, for which the Potency is 39.9 µM (active). On the same count and under the same terms, with `COP(=S)(OC)Oc1cc(Cl)c(Br)cc1Cl` the figure was 11.2 µM (active). On the same count and under the same terms, with `O=C1C=CC(=O)c2ccccc21` the figure was 25.2 µM (active). `Cc1cc(Cl)ccc1O[C@H](C)C(=O)O`: the “activity change, negative = inhibition” value was 3.19% (inactive). For `CCc1nn(C)c(C(=O)NCc2ccc(C(C)(C)C)cc2)c1Cl`, the Potency is 22.4 µM (active).

`CCOCCOC(C)=O`: the Potency was 43.5 µM (active).

Consider `BrC(Br)C(Br)(Br)Br`, for which the Potency was 31.9 µM (active). For `CCN(CC)c1c([N+](=O)[O-])cc(C(F)(F)F)c(N)c1[N+](=O)[O-]`, the Potency was 0.356 µM (active). On to `COP(=O)(CCC(=O)NCO)OC`, for which the “activity change, negative = inhibition” value was -1.21% (inactive). Same read-out and setting: as for `CC(C)[C@H](C(=O)OC(C#N)c1cccc(Oc2ccccc2)c1)c1ccc(OC(F)F)cc1` (stereo not given in full), the figure is -13.9% (inactive).

On to `CC(=O)Nc1ccc2c(c1)Cc1ccccc1-2`, for which the Potency was 3.22 µM (active).

As for `ClC1=C(Cl)[C@]2(Cl)[C@H]3[C@H]([C@H]4C=C[C@H]3C4)[C@@]1(Cl)C2(Cl)Cl`, the “activity change, negative = inhibition” value was -17.2% (inactive). As for `Cc1cc(C(C)(C)c2cc(C)c(O)c(C)c2)cc(C)c1O`, the Potency was 38.6 µM (active). Still for that read-out and setting: with `CC(Cc1ccc(C(C)(C)C)cc1)CN1C[C@@H](C)O[C@@H](C)C1` (stereo not given in full) the figure was 39.9 µM (active). On to `CCc1cc(C)cc(CC)c1-c1c(OC(=O)C(C)(C)C)n2n(c1=O)CCOCC2`, for which the “activity change, negative = inhibition” value was -9.71% (inactive). With `COP(=O)(OC)SCn1c(=O)oc2cc(Cl)cnc21`, the Potency was 39.9 µM (active).
